According to PubChem BioAssay (NCI):
This is part of a sample that, as a whole, favours compounds with a hit. Of some 83,000 tested, about 20% had one in any assay.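 Single-dose data. Exposure time 48 hours. Values below 10 considered active.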 Activity calls are given as the source filed them.

How the values were obtained:
Experiment in all cases: NCI-60 one-dose screen, 48 h (100 = growth as untreated, 0 = no growth, -100 = all killed)
Details in all cases: 10 µM unless noted
[1] = system: NCI-H23 lung
[2] = system: NCI-H322M lung
[3] = system: HOP-62 NSCLC
[4] = system: NCI-H460 lung
[5] = system: HOP-92 NSCLC
[6] = system: NCI-H522 lung
[7] = system: 786-0 renal
[8] = system: COLO 205 colon
[9] = system: DU-145 prostate
[10] = system: K-562 leukemia
[11] = system: MALME-3M melanoma
[12] = system: MDA-MB-231 breast
[13] = system: RXF 393 renal
[14] = system: SF-268 CNS
[15] = system: SF-539 CNS
[16] = system: UACC-257 melanoma
[17] = system: M14 melanoma
[18] = system: HCT-15 colon
[19] = system: SF-295 CNS
[20] = system: A549/ATCC NSCLC

Measured: growth

FC(F)(F)c1cccc(Nc2nc(-c3ccccc3)nc3ncccc23)c1
active: [5] -67.3% | [8] -75% | [10] -47.1% | [11] -83.1% | [13] -13.6% | [15] 3.25% | [16] -52.7% | [17] -86.6%
inactive: [1] 89.9% | [2] 87.8% | [3] 84.5% | [4] 20.9% | [6] 72.8% | [7] 68% | [9] 75.1% | [12] 44% | [14] 13.3% | [18] 17.6%

Cc1cccc2c(=O)c3c(sc12)c(NCCN)nc1ccccc13
inactive: [5] 27.7% | [13] 34.1%
active: [1] -13.2% | [2] -38.3% | [3] -64.6% | [4] -75.3% | [6] -56.3% | [7] -37.4% | [9] -87.9% | [10] -45.2% | [11] -74.2% | [12] -75.6% | [14] 6.22% | [19] -75.3% | [15] -85.7% | [16] -17.6% | [17] -75.7% | [18] -79.9%

COc1ccc(Cn2c(Br)c3c(c2-c2cc(OC)c(OC)c(OC)c2)CCc2sc(NC(=O)c4ccc(OC)cc4)nc2-3)cc1
inactive: [1] 91.9% | [2] 69.3% | [3] 106% | [4] 98% | [5] 89.1% | [6] 85.4% | [7] 89.8% | [8] 107% | [9] 102% | [10] 84.6% | [11] 86.1% | [12] 87.1% | [13] 91.9% | [14] 78.6% | [19] 67.8% | [15] 100% | [16] 116% | [17] 97.4% | [18] 98.3%

O=Nc1c(O)ccc2ccccc12.O=Nc1c(O)ccc2ccccc12.O=Nc1c([O-])ccc2ccccc12.[Fe+3]
inactive: [1] 87% | [2] 104% | [3] 87.6% | [4] 105% | [5] 94.5% | [6] 103% | [7] 115% | [8] 103% | [9] 125% | [10] 115% | [11] 95.8% | [12] 86.9% | [13] 110% | [14] 106% | [15] 96% | [16] 110% | [17] 97.2% | [18] 105%

CNCCNc1nc2ccccc2c2c(=O)c3cc(OC)ccc3sc12
active: [4] -72.2% | [6] 9.6% | [9] -25.6% | [10] -34% | [12] 1.79% | [17] -62.5% | [18] -31.8%
inactive: [1] 69.6% | [2] 38.8% | [3] 41.2% | [5] 23.9% | [7] 10.7% | [11] 67.1% | [13] 42.4% | [14] 38.7% | [19] 87.3% | [15] 60% | [16] 73.1%

O=c1oc2ccc(Cl)cc2c(=O)n1-c1cc(C(F)(F)F)cc(C(F)(F)F)c1
inactive: [9] 14.4%
active: [1] -5.36% | [2] 3.4% | [3] -9.09% | [4] 1.5% | [5] -7% | [6] -14.3% | [7] -11.8% | [8] -74.8% | [10] 8.63% | [11] -33.8% | [12] -21.9% | [13] -5.99% | [14] 3.66% | [19] -65.1% | [15] -5.73% | [16] -14.7% | [17] -22.5% | [18] -5.03%

O=S(=O)(c1ccccc1)n1cc2c(c1-c1ccccc1)CCc1sc(Nc3ccccc3)nc1-2
inactive: [1] 92.8% | [2] 75.6% | [3] 112% | [4] 86.6% | [5] 86.6% | [6] 77.7% | [7] 89.7% | [8] 103% | [9] 90.1% | [10] 63.7% | [11] 105% | [12] 79.4% | [13] 87% | [14] 86.7% | [15] 106% | [16] 96.5% | [17] 87.8% | [18] 83.8%

COc1ccc(/C=C2/SC(=O)N(CC(=O)N3CCN(c4cc5c(cc4F)c(=O)c(C(=O)O)cn5C4CC4)CC3)C2=O)cc1
inactive: [1] 100% | [2] 99% | [3] 97.6% | [4] 103% | [5] 113% | [6] 87.1% | [7] 97.3% | [9] 115% | [10] 110% | [11] 98.5% | [12] 103% | [13] 117% | [14] 101% | [19] 101% | [15] 91.1% | [16] 91.9% | [17] 103% | [18] 109%

O=C(N/N=C/c1ccccc1O)C(=O)Nc1ccc(F)cc1
active: [8] 9.67% | [19] 4.78%
inactive: [1] 57.7% | [2] 26.6% | [3] 50.1% | [4] 23.1% | [5] 65% | [6] 15.7% | [7] 53.8% | [9] 46.5% | [10] 42.3% | [11] 70.9% | [12] 43.8% | [13] 74.3% | [14] 48.8% | [15] 33.7% | [16] 27.2% | [17] 50% | [18] 28.2%

O=C(NN1C(=O)CSC1c1ccc(Cl)cc1)c1[nH]c2ccc(F)cc2c1-c1ccccc1 (configuration not stated)
active: [4] 5.13% | [19] 8.34%
inactive: [1] 57.8% | [2] 82.1% | [3] 78.1% | [5] 46.5% | [6] 74.4% | [7] 65.8% | [8] 13.6% | [9] 77.2% | [10] 28.2% | [11] 85.2% | [12] 63.4% | [14] 65.1% | [15] 78.8% | [16] 74.4% | [17] 57.3% | [18] 55.7%

COc1ccc(N2C(=O)CC(c3cc(OC)c(OC)c(OC)c3)C3C2=NC(=O)N3C)cc1 (configuration not stated)
inactive: [1] 110% | [2] 105% | [3] 108% | [4] 108% | [5] 105% | [6] 97.5% | [20] 104% | [7] 103% | [9] 106% | [11] 105% | [12] 109% | [14] 100% | [19] 101% | [15] 97.9% | [16] 98.2% | [17] 105% | [18] 102%

O=C(COc1cc(O)c2c(=O)cc(-c3ccccc3)oc2c1)Nc1ccccc1
inactive: [1] 83.7% | [2] 85.6% | [3] 101% | [4] 61.6% | [5] 89.9% | [6] 81.5% | [7] 81.9% | [8] 108% | [9] 81.5% | [10] 95.3% | [11] 97.7% | [12] 72.9% | [13] 98.3% | [14] 91% | [19] 101% | [15] 91% | [16] 97.3% | [17] 85.4% | [18] 96%

O=c1oc2ccc(-c3ccc(F)cc3F)cc2c(=O)n1-c1ccc(Cl)c(C(F)(F)F)c1
inactive: [2] 13.1% | [7] 17.4% | [8] 77.1% | [9] 21% | [10] 10.9% | [12] 56% | [14] 14.5% | [19] 17.4% | [15] 29.4% | [17] 21.5% | [18] 15.8%
active: [1] 6.77% | [3] 6.97% | [4] 5.36% | [5] -29.4% | [6] -12.4% | [11] 3.35% | [13] -3.32% | [16] -9.78%

CCOC(=O)C1=C(C)c2ccc(OC)c(OC)c2C1
inactive: [1] 91.8% | [2] 99.2% | [3] 88.5% | [4] 118% | [5] 79.2% | [6] 78.6% | [7] 81.4% | [8] 113% | [9] 115% | [10] 102% | [11] 123% | [12] 117% | [13] 93.8% | [14] 108% | [19] 99.5% | [15] 91.9% | [16] 98.4% | [17] 126% | [18] 97.3%

Cc1ccc(C(=O)c2oc3ccc4c(C)cc(=O)oc4c3c2C)cc1
inactive: [1] 40.4% | [2] 63.1% | [3] 61.3% | [6] 25.7% | [7] 57.3% | [9] 64.7% | [10] 11.7% | [12] 46.8% | [13] 37.2% | [14] 52.1% | [15] 46.7% | [17] 42.5% | [18] 23%
active: [4] 3.14% | [5] 9.32% | [8] -59.7% | [19] 4.06% | [16] -4.34%

Cc1ccc2c(n1)C(=O)C(Oc1ccc(Br)cc1)=CC2=O
inactive: [1] 94.5% | [2] 99.6% | [3] 116% | [4] 99.1% | [5] 108% | [7] 104% | [9] 110% | [10] 77% | [11] 115% | [12] 91.1% | [13] 104% | [14] 88.4% | [19] 103% | [15] 104% | [16] 106% | [17] 94.9% | [18] 84.7%
active: [6] -27%

Cc1[nH]c2ccccc2c(=O)c1CC=C(Cl)Cl
inactive: [1] 75.4% | [5] 64.5% | [6] 65.7% | [8] 35% | [11] 82.4% | [12] 34.1% | [13] 63.9% | [14] 39.6% | [15] 58% | [16] 99.5% | [17] 72.7%
active: [2] -47.2% | [3] -7.31% | [4] -74% | [7] -80.2% | [9] -22.5% | [10] -34.6% | [19] -86.8% | [18] 3.43%
